Assay outcomes from PubChem BioAssay.
IL-1B inflam inh = inflammasome signaling inhibition, IL-1 beta readout | activity change, % at 57.5 µM | THP-1 LPS/ATP IL-1B secretion, AlphaLISA, 16 h; hits give low values | AID 743279 | hit rate 4.7% among 360,000; in the data active = activity change below about -50%; inconclusive = mostly about -30% to -49%; note: % is set by controls: 0 for no effect and ±100 for the full control effect
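THP-1 cells pretreated 1 hr with compounds (up to 57.5 uM final), then stimulated with LPS (250 ng/mL final) plus ATP (1.25 mM final); secreted IL-1B measured by AlphaLISA after 16 hr, decreased signal indicating inhibition.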
TDP1 inh = blocks human tyrosyl-DNA phosphodiesterase 1. Potency, µM (series often up to 130 µM), for inactives: top-dose activity change, negative = inhibition, hits mostly inhibitors. hit rate 0.28% among 350,000. Q9NUW8. recombinant TDP1, AlphaScreen DNA substrate cleavage. AID 485290; note: potency is the fitted concentration of half-maximal effect; % is set by controls: 0 for no effect and ±100 for the full control effect; nearly all actives have a fitted effect of over 40% in size
Target sequence (Q9NUW8 whole entry, looked up): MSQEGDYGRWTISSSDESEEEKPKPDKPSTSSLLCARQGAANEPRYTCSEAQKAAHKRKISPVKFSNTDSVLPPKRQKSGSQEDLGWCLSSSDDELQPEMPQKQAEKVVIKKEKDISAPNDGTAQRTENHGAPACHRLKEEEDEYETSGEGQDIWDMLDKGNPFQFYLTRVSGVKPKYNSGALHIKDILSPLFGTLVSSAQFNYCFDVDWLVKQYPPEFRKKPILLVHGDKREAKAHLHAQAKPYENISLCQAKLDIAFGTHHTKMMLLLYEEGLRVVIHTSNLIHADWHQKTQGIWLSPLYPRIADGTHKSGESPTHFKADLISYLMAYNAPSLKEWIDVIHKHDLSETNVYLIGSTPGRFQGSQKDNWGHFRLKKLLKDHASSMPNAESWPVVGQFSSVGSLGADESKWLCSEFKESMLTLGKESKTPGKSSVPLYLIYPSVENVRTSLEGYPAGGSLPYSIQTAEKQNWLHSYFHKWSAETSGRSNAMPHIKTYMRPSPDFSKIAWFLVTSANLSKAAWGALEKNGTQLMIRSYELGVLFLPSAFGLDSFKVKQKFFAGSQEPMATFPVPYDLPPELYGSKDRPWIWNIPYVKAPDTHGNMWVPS
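E. coli-derived human Tdp1, 1 nM final. Cpd preinc 15 min RT; substrate 15 nM final, 5 min RT; AS bead mix 10 ug/ml final, 10 min RT. Signal loss = tyrosine-FITC cleavage. No-enzyme wells = max signal.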
TGFb inhibitor = blocks TGF-b signaling; HepG2 CAGA-GFP TGF-b/SMAD3 reporter, GFP fluorescence, 18 h; TGF-beta stimulated, 500 pg/mL final; Potency, µM (top dose mostly 46.1 µM), inactives show top-dose activity, negative = inhibition, most hits filed as inhibitors; hit rate 1.2% among 410,000; note: potency is the fitted concentration of half-maximal effect; % is set by controls: 0 for no effect and ±100 for the full control effect; nearly all actives have a fitted effect of over 65% in size
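GFP signal (ex488/em500-530) from TGF-beta-stimulated HEPG2 CAGA-GFP cells, 500 pg/mL final, 18 h at 37 degrees C in DMEM plus 1% FBS, normalized to unstimulated and DMSO-stimulated controls.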
HepG2 viability = kills HepG2 cells in TGF-b inhibitor counter-screen; HepG2 CAGA-GFP viability, ATP luminescence, 18 h; Potency, µM (top dose mostly 46.1 µM), without a hit: at the top dose activity change, negative = cytotoxicity, most hits filed as cytotoxic; AID 588856; hit rate 0.76% among 410,000; note: potency is the fitted concentration of half-maximal effect
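HepG2 CAGA-GFP cells (1000/well, DMEM with 1% FBS) received compound, then TGF-beta at 500 pg/mL final, and were incubated 18 hours at 37 degrees C. Viability was read by CellTiter-Glo luminescence. Media-only wells were set as complete cell-killing and DMSO as no toxicity.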
TDP1 cell noCPT = qHTS for Inhibitors of human tyrosyl-DNA phosphodiesterase 1 (TDP1): qHTS in cells in absence of CPT | AID 686978, 2013 | Potency, µM (highest dose often 46.2 µM), for inactives: top-dose activity change, negative = growth inhibition, most hits filed as inhibitors | hit rate 15% among 420,000 | DT40 Tdp1-/- hTDP1 cells, no CPT, ATP luminescence, 48 h; note: potency is the fitted concentration of half-maximal effect; % is set by controls: 0 for no effect and ±100 for the full control effect; nearly all actives have a fitted effect of over 55% in size
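Camptothecin absent (DMSO only). Human TDP1-complemented DT40 knockout cells, 400 cells/well, 37 °C for minimum 48 hr; ATP measured via CellTiter-Glo, 30 min dark incubation, luminescence.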
DT40 TDP1 CPT = DT40-hTDP1 cell growth loss with CPT; Potency, µM (doses to about 46.2 µM), without a hit: at the highest dose activity change, negative = growth inhibition, hits mostly inhibitors; chicken DT40 Tdp1-/-;hTDP1 cells + 20 nM CPT, ATP luminescence, 48 h; hit rate 12% among 420,000; note: potency is the fitted concentration of half-maximal effect; % is set by controls: 0 for no effect and ±100 for the full control effect; nearly all actives have a fitted effect of over 55% in size
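Cell growth measured by CellTiter-Glo luminescence after a minimum 48 h, 37 C compound exposure with 20 nM CPT in Tdp1-knockout DT40 cells stably expressing hTDP1, seeded 400/well; qHTS titration format.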
The depositor's hits bear a star; ? = inconclusive; / = no result given; [ ] = remark or other dose. An excerpt weighted towards active compounds, which were near 19% of everything screened. Unless noted, calls come from the whole dose curve; as a rule, active = well fitted curve in the direction sought with a large enough effect; inconclusive = small, poorly fitted or top-dose-only effect, or another doubt; inactive = no such curve, though single readings can be large; an effect the other way counts as inactive or inconclusive.

SMILES | IL-1B inflam inh | TDP1 inh | TGFb inhibitor | HepG2 viability | TDP1 cell noCPT | DT40 TDP1 CPT
CCOC(=O)Nc1ccc2c(c1)N(C(=O)CCN(CC)CC)c1ccccc1CC2 | ? | / | ? | -19% | ? | ?
COc1ccc(C(=O)c2ccccc2)cc1 | 16 | -2% | 2% | 15% | -11% | 16%
CCC(C)c1c(O)nc(SCC(=O)N2CCCCCC2)[nH]c1=O (centres undefined) | -51* | / | -21% | -15% | -14% | 8%
Cc1ccc(-c2nc(CCNC(=O)C(=O)Nc3ccc(C)c(C)c3)cs2)cc1 | / | 0% | -9% | -23% | 1% | -9%
Cc1cc(NC(=O)Nc2ccc(F)cc2)no1 | -8 | -12% | 2% | 15% | -14% | -3%
CC1=CC(C)(C)N2C(=O)C3(SCC(=O)N3c3ccc(O)cc3)c3cc(C)cc1c32 (centres undefined) | 36 | 3% | -14% | -17% | -1% | -5%
CCc1nnc(NC(=O)C(=O)c2cc(C)n(-c3ccccc3)c2C)s1 | / | 9% | -28% | 0% | -25% | -5%
Cc1cccc[n+]1CC(=O)/C=C1\N(C)c2ccccc2C1(C)C | 17 | -3% | ? | -14% | 3.3µM* | 3.3µM*
COc1ccccc1CNC(=O)CN1C(=O)N(C)C2(CCCCC2)C1=O | -17 | -4% | 2% | -31% | -16% | -8%
COCCOC(=O)c1[nH]c2c(c1C)C(=O)CC(c1ccc(F)cc1)C2 (centres undefined) | 62 | 5% | 5% | -3% | 5.8µM* | 3.3µM*
COc1ccc(NC(=O)c2c(NCc3cccs3)sc3c2CCC(C)C3)c(OC)c1 (centres undefined) | / | 6% | ? | -51% | ? | ?
O=C(COC(=O)Cc1ccccc1F)Nc1cccc(F)c1 | 2 | 6% | -3% | 22% | -12% | 12%
CCN(CC)S(=O)(=O)c1ccc(C)c(NC(=O)CSc2ncc(C(F)(F)F)cc2Cl)c1 | -13 | 4% | ? | -36% | 23µM* | ?
CCCn1c(=N)n(CC(=O)O)c2ccccc21 | 0 | / | -28% | -13% | -14% | -4%
Cc1cccc(Cn2c(NC3CCCC3)nc3c2c(=O)[nH]c(=O)n3C)c1 | -14 | / | -3% | -18% | 23µM* | ?
CCOC(=O)c1cc(-c2cccc([N+](=O)[O-])c2)nc2[nH]c(=O)[nH]c(=O)c12 | -25 | 6% | -16% | -46% | 23µM* | -18%
COc1ccccc1/C=C/C(=O)c1c2c(c(C)[nH]c1=O)CCCC2 | -101* | 7% | -22% | 6% | ? | ?
COc1ccccc1Cn1c(=O)c2ccccc2n2c(SCc3csc(C)n3)nnc12 | -55* | 6% | -25% | 1% | ? | ?
CSc1nnc2c3ccccc3c3ccccc3c2n1 | 30 | 3% | 14% | 2% | 18µM* | 15µM*
O=C(Nc1ccccc1)N1CCN(c2nc(-c3ccccc3)ns2)CC1 | -8 | 1% | ? | 2% | 16µM* | 23µM*
O=C(NCc1ccco1)c1csc(Nc2ccccc2Cl)n1 | -5 | 4% | -5% | 1% | -21% | ?
CCN(CC)S(=O)(=O)c1ccc(C(=O)NC2CC(=O)N(c3ccc4c(c3)OCCO4)C2)cc1 (centres undefined) | / | 3% | 0% | -5% | ? | -13%
CCCc1nn2c(-c3ccccc3)nnc2o1 | -67* | / | -9% | -1% | ? | -16%
Cc1cc(C)c2nc(NC(=O)C3CSC4(C)CCC(=O)N34)sc2c1 (centres undefined) | 0 | 2% | ? | -49% | 3.7µM* | -45%
COc1ccc2nc(NC(=O)C3CCN(S(=O)(=O)c4cccc5nsnc45)CC3)sc2c1 | -77* | 4% | -4% | -33% | ? | 15µM*
SMILES | IL-1B inflam inh | TDP1 inh | TGFb inhibitor | HepG2 viability | TDP1 cell noCPT | DT40 TDP1 CPT
O=C(COc1ccccc1)Nc1ccc2nc(SCCOc3ccccc3)sc2c1 | / | 1% | -2% | -3% | ? | -23%
COc1ccc(S(=O)(=O)N2CCC(C(=O)NCCC(=O)Nc3cccc(Cl)c3)CC2)cc1 | ? | 2% | -6% | -12% | ? | ?
CCOC(=O)c1c(C)oc2nc(C)nc(NCCc3ccc(Cl)cc3)c12 | / | 2% | -2% | -10% | 13µM* | ?
CCCn1c(N2CCN(CC(=O)c3c(C)n(C)c4ccccc34)CC2)nc2c1c(=O)[nH]c(=O)n2C | -69* | 5% | -8% | -56% | 18µM* | ?
Cc1ccccc1NC(=O)CN1CCC(C(=O)c2ccc3c(c2)OCCO3)CC1 | 14 | / | -29% | -1% | 18µM* | ?
COc1ccc(C)cc1NC(=O)c1nnn(CC(=O)Nc2c(C)cccc2C)c1N | / | 0% | 1% | -3% | -10% | 0%
O=C1CN(C(=O)c2c(F)cccc2Cl)C(c2ccc(F)cc2)c2cc(Br)ccc2N1 (centres undefined) | / | 6% | 0% | -30% | ? | ?
COc1cc(Cc2nc3ccccc3n2C(C)c2nc3ccccc3[nH]2)cc(OC)c1 (centres undefined) | -14 | / | / | / | ? | 18µM*
COc1ccc(-c2nc(C#N)c(NC(C)c3ccccc3)o2)cc1OC (centres undefined) | ? | 6% | 1% | 1% | 16µM* | ?
CCC/C=C(\CCC)C(NC(=O)c1cccs1)c1ccc(C(=O)OC)cc1 (centres undefined) | / | 0% | / | / | / | /
Cc1ccc(C)c(NC(=O)Cn2c(=O)n(Cc3ccco3)c(=O)c3oc4ccccc4c32)c1 | / | 3% | 0% | -51% | 10µM* | 16µM*
COc1ccccc1CNC(=O)CCn1c(=O)c2ccccc2n(CC(=O)Nc2ccc(C)cc2)c1=O | / | -2% | 4% | -24% | ? | ?
COc1ccc(C(CNC(=O)c2cccc(NS(=O)(=O)c3ccccc3)c2)N2CCCC2)cc1 (centres undefined) | -3 | / | 11% | -6% | ? | ?
Cc1ccc(NC(=O)CS(=O)CC(=O)NC(C)CCc2ccco2)cc1Cl (centres undefined) | 0 | 0% | 0% | -3% | ? | -17%
COc1ccccc1CCNC(=O)C1CCN(c2nnc(-n3cccc3CNc3ccc(C)cc3)s2)CC1 | / | 0% | 0% | -29% | 23µM* | 18µM*
